In all, about 25,000 sequences were measured (“ln(normalized median fluorescence intensity)”: median about 9.7, highest 2% from about 11 on). The sample as a whole holds a higher share of the highest values than the screen did.

For this test, the system named is PfAP2-HC AP2 domain (GST-tagged). As to the kind of experiment: gcPBM binding intensity (ln(normalized median fluorescence intensity)); higher = stronger DNA binding. The gist of the method: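 An Agilent 4 × 180k array carrying primer-extended double-stranded 36-bp intergenic genomic probes and negative controls received GST-tagged P. falciparum DNA-binding domains expressed in E. coli, about 25 μg on average, for 1 h. The binding buffer contained 1× PBS, 1% milk, 0.2 mg/ml BSA, 0.5% salmon testes DNA and 0.03% Triton X-100. Binding intensity is the top Masliner-normalised natural-log median intensity across replicate spots of either probe orientation, read after Alexa488 anti-GST antibody staining and a 488 nm scan.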
Consider “ACATACGAAAATTGGAAGGATAGATAAAAAGAAAAT [CACACA_negctrl_site51]”, for which the “gcPBM binding intensity (ln)” value was 9.66.
Then “ATATACTTTTTTTTTTTTTTTTTAACGTTATTTATG [CACACA_negctrl_site1277]”, with 9.64; and “TAATTAAAATCATATACACACCCATATATATATATA [CACACA_site8524]”, with 10; and “TTAAGCCGCAATATGGGTACATAGGAAGAAGGGGAA [XGTACX_site8397]”, with 9.56.
Turning to “AAAACTTTTAGTTATACACACAACATAGAAAATATT [CACACA_site6287]”, the “gcPBM binding intensity (ln)” value amounted to 9.84.
TTGTGTACATATTAAGTGCATATATATATATATATA: the “gcPBM binding intensity (ln)” value was 10.4.
To “TATTCCCCCAAACACACACACACACCCACATACCAC [CACACA_site2304]” belongs 10.7; to “TACATACACGGACACACACACATATATATATATATA [CACACA_site5883]”, 10.7; to AAATACTTATTCGTGGTGCAACAATTTTAAAAATTA, 9.49.
Then “AAAAAAAAAAAAGAAACACACACATATATATATATA [CACACA_site8525]”, with 10.7; and “ATATATCTACAAATATGTACACACACACATATATAT [XGTACX_site1075]”, with 11.1; and “CATATATACACATACACACACACACGGACACGCACA [CACACA_site6910]”, with 10.5.
Then “ATATAAGAAATAAAGAAAAATGTGTTTTTTTTTTTT [XGTACX_negctrl_site396]”, with 9.6.
In the case of “TATCATATATTATATGCACACATGTTTTTCAAGAAT [CACACA_site1892]”, the “gcPBM binding intensity (ln)” value was 9.74.
To “TTTTTTTATATTTTTAGTACACATTGGTATATATAT [XGTACX_site4114]” belongs 9.78; to “ATTAAATAAAAAAACACACACATATATACCTATATA [CACACA_site5837]”, 11.
Then “CATATACATACACATACACACATACAGACATACACA [CACACA_site6919]”, with 10.2.
“TATATTCTTTTAAACAGTACACACACACATATATAT [XGTACX_site1701]”: the “gcPBM binding intensity (ln)” value turned out to be 11.1.
Then “ATATAAATATGTTCTGCACACAAATAAGTGTTTGAA [CACACA_site9291]”, with 9.79; and “CTATTTCATAAACACACACACACAAACAAACATATA [CACACA_site8234]”, with 11.5; and “GCATCTCATTTGTGATGTACTATATTATCCGTTTTT [XGTACX_site7576]”, with 9.71.
For the sequence “ATAATTCATGTTTAGTGTACAAAAAATTAAAGCAAC [XGTACX_site8891]”, the “gcPBM binding intensity (ln)” value worked out at 9.87.
As for “AAAGCACGCAAGAATACACACAAATATTATAAAAAA [CACACA_site6206]”, the “gcPBM binding intensity (ln)” value was found to be 10.1.
Then “ACAATTTACACTTAAACACACAAAAAAAAGTTATAT [CACACA_site7056]”, with 9.98; and “AAAAAAAAAAAACATACACACAAATAAATACATACA [CACACA_site6073]”, with 10.1; and “TTTTTTTCTTTATTAGCACACATAATATTATATATG [CACACA_site8841]”, with 9.79.
To “AAAAAAAAAAGAAACACACACATATATATATAGAAT [CACACA_site1777]” belongs 10.3.
To “TAAAACAGAATGAGGAGTACAAAAAGAAGAAAAGGG [XGTACX_site1246]” belongs 9.83; to “AAAAAAAAAAGACACACACACACACGCATATACATA [CACACA_site7289]”, 10.7; to “ATATATATATATATTTATTCATATATTTTTTGTCTT [TGCATGCA_negctrl_site58]”, 9.52.
Take “TACTAAAACCCATACACACACATATTTATAGTACCA [CACACA_site7484]”: the “gcPBM binding intensity (ln)” value is 10.6.
To “AACAAACACGGACACACACACACACTAGAATGATTA [CACACA_site5364]” belongs 10.7.
Then “TTTTTAATTAACTTTGTAAACTTATATATATATATA [TGCATGCA_negctrl_site311]”, with 9.6; and “TTATTTATCAAAAAATGTACAAAAATATATAAACAA [XGTACX_site940]”, with 9.6.
For “GTTATATTCCTACAGAGTACATAAAAATGCACATCA [XGTACX_site1948]”, the “gcPBM binding intensity (ln)” value amounted to 9.54.
Consider “TTTTTTTTTTTTTTTGCACACACATTGAATTATTAT [CACACA_site198]”, for which the “gcPBM binding intensity (ln)” value is 9.96.
Then “CAAATACAGAAACACACACACATATACATATATATA [CACACA_site3498]”, with 10.4; and “AAATAATATAAACATACACACACACCGATATATATA [CACACA_site8945]”, with 10.7; and “CATACATATAAACACACACACACACCCACCCACAAA [CACACA_site8059]”, with 10.6.
As for “AATTTGTTGAAACACACACACACATACATATATATA [CACACA_site2287]”, the “gcPBM binding intensity (ln)” value came to 11.3.
For the sequence “TTTTTTTTTTTTCTGTGTACATATATAATATATATA [XGTACX_site1592]”, the “gcPBM binding intensity (ln)” value turned out to be 9.7.
Regarding “AAAGAACAAATAAAACATAAAATAATATATATAGAT [CACACA_negctrl_site1764]”, the “gcPBM binding intensity (ln)” value came out at 10.1.
Regarding “AATATATATATATATACACACACACCGATATATATA [CACACA_site8158]”, the “gcPBM binding intensity (ln)” value was found to be 11.2.
For “AAATATATATATATAATACACACTAAAGTAACATAA [CACACA_site2870]”, the “gcPBM binding intensity (ln)” value stood at 10.
To “TAAATATATAAATACACACACATACACAAAAAAAAA [CACACA_site5890]” belongs 10.9; to “CTTATACATTATTAACGTACATGTTATATGAATAAC [XGTACX_site5752]”, 9.6; to “ATATTTTTTTCATAGACACACACAATATATCTGTTT [CACACA_site8993]”, 10.1.
Turning to “ACAAGAATACACCACGCACACACACTAGAGAAAAAA [CACACA_site9276]”, the “gcPBM binding intensity (ln)” value came to 11.6.
To “AAAGTAAAAGAAAGCACACACACATGTATATATGTA [CACACA_site3857]” belongs 10.2.
Then “GTAGACTGAAACCACACACACATATATAAATATATT [CACACA_site6433]”, with 10.4; and “AAATAAATGAAACACACACACACAAAAAAAAAAAAC [CACACA_site2625]”, with 10.9; and “AATTCAAATATAAATACACACACATAGCTACAAAAT [CACACA_site9386]”, with 10.3.
Then “ACAAATAAATAAAAAACACACACAAATAAATAAATA [CACACA_site8708]”, with 10.6; and “TACACAAGAAAATTCACACACACACCGATATATATA [CACACA_site6008]”, with 10.7.
Consider “GGAAAAACCATTCGCACACACACATAATATATAATA [CACACA_site1424]”, for which the “gcPBM binding intensity (ln)” value is 10.2.
To “TATAATAAATCAAATGCACACACACTAATAAAAAAA [CACACA_site7937]” belongs 11.3; to “TAGTATCAATCTTATACATGCATAAAATAATTATAA [TGCATGCA_site1052]”, 9.53; to “TATACATAGATATATACACACATATATTTATATACA [CACACA_site6328]”, 9.92.
To “TAAATAAATTTATACACACACACACGGATATAAATA [CACACA_site6532]” belongs 10.6; to “TCATTCATAAAAATAACACACAAAAAAAAAAAAAAA [CACACA_site1800]”, 9.62.
In the case of “TATACACATATATAAACACACAAAAAAAAAAAAAAA [CACACA_site7041]”, the “gcPBM binding intensity (ln)” value was determined as 9.57.
Take “AATACATATAAAAGTACACACACACCCATATATATA [CACACA_site8220]”: the “gcPBM binding intensity (ln)” value is 10.5.
Take “ATATGATTTCACAAGACACACACATACAAATTTATA [CACACA_site9296]”: the “gcPBM binding intensity (ln)” value is 10.1.
To “AATAGCTAGCTGTGCACACAAACATATTTTCCAAAT [CACACA_site880]” belongs 9.91; to “AAAAAAAAAAAAAACACACACATATATATATATATA [CACACA_site1891]”, 10.4.
To “AAAAGATAATTATGCACACACACACCCCCACCCAAC [CACACA_site2570]” belongs 10.9.
Then “AAAAAGAAAAAACTTACACACATATATACACCCATG [CACACA_site8079]”, with 11.3; and “TTCATATATTTTAAAGCATGCATTCATCTTATAGTT [TGCATGCA_site800]”, with 9.71.
Regarding “CCAATTCAAATATGCACACAAATTTGAAAACGATTA [CACACA_site3607]”, the “gcPBM binding intensity (ln)” value amounted to 9.71.
Consider “ATATATATATATGTCTGTACATAAAAAATAATAAAT [XGTACX_site3122]”, for which the “gcPBM binding intensity (ln)” value was 9.68.
Take “TGGTAATACACATACACACACACATACACATATATA [CACACA_site7312]”: the “gcPBM binding intensity (ln)” value amounted to 11.4.
“ATATTTATATATATATGTACATATGTGTGTTTTTAT [XGTACX_site3956]”: the “gcPBM binding intensity (ln)” value was determined as 9.91.
“TATAGATACAGATACACACACACACCGACATATATA [CACACA_site5832]”: the “gcPBM binding intensity (ln)” value is 10.7.
“TAAATAAATACATACACACACATACAGATATATATA [CACACA_site5690]”: the “gcPBM binding intensity (ln)” value turned out to be 10.5.
With “ATATATATTTATATATGTACATATTTTTGTGTATTT [XGTACX_site1183]”, the “gcPBM binding intensity (ln)” value was 9.93.
Then “ATGTTACACAGACACACACACATAAAAAAACAAAAA [CACACA_site7516]”, with 10.4; and “AAAAAAACAACATGCACACGCACACCCAAAAAAAGC [CACACA_site72]”, with 10.7; and “TTTCCTTACCCTTTCCTGGTGTAGAAATTATACTCT [TGCATGCA_negctrl_site116]”, with 9.61.
To “TATATATCAATATACACACACACATATTTATTTATA [CACACA_site6858]” belongs 10.4; to “AATAGTAAAAGATATACACACACCAAAAAATAGAAT [CACACA_site2289]”, 11.6.
To “ATTCTTTTAAACAGTACACACACACCGATATATATA [CACACA_site8213]” belongs 10.7; to “TATGGTATATACAACACACACACATATGTATATATA [CACACA_site927]”, 10.9.
For the sequence “TATAAAAAAATAATAAAATAATAAAATATATAAATA [TGCATGCA_negctrl_site394]”, the “gcPBM binding intensity (ln)” value worked out at 9.6.
Then “TTATGCAATTTGTATTGTACATTCATGATATTAATA [XGTACX_site5070]”, with 9.53; and “AAGATTTGAAAAAATACACACAATAAAAAAATAAAA [CACACA_site3281]”, with 10.1.
Regarding “ATAATCCTTGGACACACACACACACTAGTAAATAAA [CACACA_site4423]”, the “gcPBM binding intensity (ln)” value was 11.3.
To “AACTCTTAGAATGACGGTACAGTATAATAGGTGAAC [XGTACX_site7163]” belongs 9.69; to “AAAAAAAATATATATGCACACACAAAAAAACAAATT [CACACA_site8349]”, 10.2; to “TTTATTTATATAATTACACACATATATACACAAATG [CACACA_site8903]”, 9.79.

Values taken from the supplement of paper PMC11417369.
